Data reported in PubChem BioAssay (NCI).
Compounds without any hit were thinned out: in the full panel of roughly 79,000, 15% have a hit. Cut-off read from the data, not from the text of the source: active = growth inhibition above about 70%; inactive = the rest.

How the values were obtained:
[1] = NCI Yeast Anticancer Drug Screen. Data for the rad50 strain (AID 155);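 note: 0% = growth of vehicle-only cultures of the same strain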; conditions: S. cerevisiae rad50 strain growth inhibition; at 50.0 µM; stronger effect = higher value
In short: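 Relative growth inhibition (compound vs vehicle) was measured in yeast with a defined repair-gene alteration.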

[2] = NCI Yeast Anticancer Drug Screen. Data for the mec2-1 strain (AID 157); conditions: S. cerevisiae mec2-1 strain, at 50.0 µM, stronger effect = higher value
In short: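 Strain: mec2-1 (DNA repair/cell cycle alteration). Compound exposure, then growth measured; inhibition expressed relative to vehicle.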

[3] = NCI Yeast Anticancer Drug Screen. Data for the sgs1 mgt1 strain (AID 161);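 note: 0% = growth of cultures given vehicle only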; conditions: S. cerevisiae sgs1 mgt1 strain, at 50.0 µM, stronger effect = higher value
In short: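 Mutant yeast exposed to compound; growth scored against vehicle-only wells.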

[4] = NCI Yeast Anticancer Drug Screen. Data for the cln2 rad14 strain (AID 165);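 note: 0% = growth equal to vehicle treated cultures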; conditions: S. cerevisiae cln2 rad14 strain, at 50.0 µM, stronger effect = higher value
In short: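 Compounds are applied to the cln2 rad14 yeast strain, and growth is then compared with that of vehicle-treated cultures to give inhibition.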

[5] = NCI Yeast Anticancer Drug Screen. Data for the bub3 strain (AID 167); conditions: S. cerevisiae bub3 mutant strain, at 50.0 µM, stronger effect = higher value
In short: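 Screening used yeast with an engineered genetic alteration affecting cell cycle control. Compound-exposed cultures were compared with vehicle cultures, and reduced growth was taken as inhibition.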

[6] = NCI Yeast Anticancer Drug Screen. Data for the mlh1 rad18 strain (AID 175); conditions: S. cerevisiae mlh1 rad18 strain growth inhibition; at 50.0 µM; stronger effect = higher value
In short: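 Read-out is yeast growth inhibition, calculated against vehicle-only controls. The compound was applied to a strain engineered with DNA damage repair alterations.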

Measured: growth inhibition

Cc1ccc(C)[nH]1
inactive: [1] -2.85% | [2] 7.35% | [3] -8.45% | [4] 53.2% | [5] -4.4% | [6] 18.1%

Cc1cc(NC(C)C)c(C)cc1NC(C)C
inactive: [1] 49% | [2] 31.9% | [3] 47.1% | [4] 21.8% | [5] 33.5% | [6] 43.8%

O=C1NC(=O)C2C1C1C=C3c4ccccc4N(c4ccccc4)C32[C@H]2C(=O)NC(=O)[C@@H]12 (stereo not given in full)
inactive: [1] -3.4% | [2] -13.2% | [3] 7.15% | [4] 24.9% | [5] 17.4% | [6] -4.9%

ClCc1ccc(CCc2ccc(CCl)cc2)cc1
inactive: [1] 17.9% | [2] -17.9% | [3] 22.6% | [4] -44.9% | [5] 16.3% | [6] 8.15%

Cc1[nH]n(-c2ccccc2)c(=O)c1N=Nc1cccc(C(F)(F)F)c1
inactive: [1] 8.7% | [2] 14.7% | [3] 17.8% | [4] -4.75% | [5] 6.95% | [6] 15.7%

CCC1(O)C(=O)c2ccccc2N(c2ccccc2)C1=O (stereo not given)
inactive: [1] 9.05% | [2] 3.7% | [3] 4% | [4] -5.85% | [5] 8.3% | [6] 18.2%

CN(C)c1ccccc1C(=O)NNC(=S)Nc1ccccc1
inactive: [1] 20.9% | [2] -1.75% | [3] 42.7% | [4] -13.1% | [5] 30.4% | [6] 19.4%

O=c1nc(NC2CC2)ccn1C1OC(CO)C(O)C1O (stereo not given)
inactive: [1] -3.75% | [2] -4.25% | [3] -1% | [4] -0.25% | [5] 4.35% | [6] -20.9%

CC1CN=C(N(C(=O)Nc2ccc(F)c(Cl)c2)c2ccccc2)S1 (stereo not given)
inactive: [1] -1.55% | [2] 14.3% | [3] -12.3% | [4] 25.4% | [5] 41.3% | [6] -29.9%

CCC(=O)N(O)C(C)(C)C
inactive: [1] 10.8% | [2] 0.65% | [3] 14.7% | [4] 7.55% | [5] 7.2% | [6] 22.1%

CC(C)Oc1ccc(C(=O)OCCC(C)N2CCCC2)cc1 (stereo not given)
inactive: [1] 40.9% | [2] 36.7% | [3] 53.2% | [4] 31.5% | [5] 46.4% | [6] 27.9%

CCCCc1c(O)c2c(=O)[nH]c(C)nc2oc1=O
inactive: [1] -9.8% | [2] -5.95% | [3] -9.65% | [4] -13.2% | [5] -32.4% | [6] 10.9%

O=S1(=O)NC2CCC3NS(=O)(=O)NC4CCC(N1)N4S(=O)(=O)N23 (stereo not given)
inactive: [1] -3.75% | [2] -17.4% | [3] -4.1% | [4] 6.6% | [5] -0.55% | [6] -8.25%

CCC(=O)OCc1ccc(Cl)cc1
inactive: [1] 23.9% | [2] 11.4% | [3] 7.9% | [4] 8.6% | [5] 12.4% | [6] 4.9%

C=CCOC(=O)CCCCC(=O)OCC=C
inactive: [1] 3.1% | [2] 4.15% | [3] 3.65% | [4] 6.1% | [5] 19.9% | [6] 0.1%

Cc1ccc(S(=O)(=O)N2CCSCCN(S(=O)(=O)c3ccc(C)cc3)CCN(S(=O)(=O)c3ccc(C)cc3)CC2)cc1
inactive: [1] 5.7% | [2] -2.7% | [3] 0.2% | [4] -19.9% | [5] -18.7% | [6] -18.4%

O=c1[nH]c2ccc(Br)cc2cc1Br
inactive: [1] 21.9% | [2] -9% | [3] 0.3% | [4] 6.65% | [5] 2.45% | [6] 20.8%

CCCCCCCC(=O)Oc1ccccc1
inactive: [1] 14.1% | [2] -10.5% | [3] -0.75% | [4] -10% | [5] -2.3% | [6] -1.2%

CC(=O)CC(SCCSCCSC(CC(C)=O)c1ccccc1)c1ccccc1 (stereo not given)
inactive: [1] 6.9% | [2] -3.65% | [3] 5.05% | [4] 17.1% | [5] 3.95% | [6] 14.7%

S=C(S)NCCCn1ccnc1
inactive: [1] -11.8% | [2] 23.8% | [3] -14.8% | [4] -15.9% | [5] -30.7% | [6] -0.8%
